Screening results as filed in PubChem BioAssay.
The list is not random: actives were taken first. Their share in the collection is about 15%.
VP16 counter: Gal4-VP16 reporter inhibition counter-screen | hit rate 3.5% among 310,000 | Potency, µM (highest dose often 53.6 µM), actives largely listed as inhibitors | Drosophila S2 Gal4-VP16 UAS-luciferase, luminescence, 20 h | AID 2546;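 also: Gal4-VP16 expression switched on by copper sulfate through the metallothionein promoter; nearly all actives have a fitted effect of over 50% in size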
RORgamma inh: inhibitors of mouse ROR gamma transcriptional activity; P51450; Drosophila S2 Gal4-RORgamma UAS-luciferase reporter, 20 h; Potency, µM (series often up to 53.6 µM), hits mostly inhibitors; hit rate 5.4% among 310,000; AID 2551; also: nearly all actives have a fitted effect of over 60% in size
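Schneider cells (Drosophila), stable Gal4 DBD–ROR gamma + UAS-luc; 1 hr cmpd preincubation; Cu2+ induction 700 uM final; 20 hr ambient; luminescence.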
TDP1 cell CPT: DT40-hTDP1 cell growth loss with CPT. chicken DT40 Tdp1-/-;hTDP1 cells + 20 nM CPT, ATP luminescence, 48 h. Potency, µM (series often up to 46.2 µM), most hits filed as inhibitors. hit rate 12% among 420,000; also: nearly all actives have a fitted effect of over 55% in size
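Chicken DT40 Tdp1-/- cells stably complemented with human TDP1 were seeded at 400 cells/well in medium containing 20 nM camptothecin, exposed to pin-transferred compounds, and grown at 37 °C for at least 48 hr. Viability was read as ATP luminescence.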
ALOX12 inh: inhibitors of human 12S-lipoxygenase ALOX12; P18054; purified 12hLO, xylenol orange hydroperoxide absorbance; Potency, µM (titrated, usually from 108 µM), hits mostly inhibitors; hit rate 1.1% among 580,000; AID 1671190
Target sequence (P18054 whole entry, looked up): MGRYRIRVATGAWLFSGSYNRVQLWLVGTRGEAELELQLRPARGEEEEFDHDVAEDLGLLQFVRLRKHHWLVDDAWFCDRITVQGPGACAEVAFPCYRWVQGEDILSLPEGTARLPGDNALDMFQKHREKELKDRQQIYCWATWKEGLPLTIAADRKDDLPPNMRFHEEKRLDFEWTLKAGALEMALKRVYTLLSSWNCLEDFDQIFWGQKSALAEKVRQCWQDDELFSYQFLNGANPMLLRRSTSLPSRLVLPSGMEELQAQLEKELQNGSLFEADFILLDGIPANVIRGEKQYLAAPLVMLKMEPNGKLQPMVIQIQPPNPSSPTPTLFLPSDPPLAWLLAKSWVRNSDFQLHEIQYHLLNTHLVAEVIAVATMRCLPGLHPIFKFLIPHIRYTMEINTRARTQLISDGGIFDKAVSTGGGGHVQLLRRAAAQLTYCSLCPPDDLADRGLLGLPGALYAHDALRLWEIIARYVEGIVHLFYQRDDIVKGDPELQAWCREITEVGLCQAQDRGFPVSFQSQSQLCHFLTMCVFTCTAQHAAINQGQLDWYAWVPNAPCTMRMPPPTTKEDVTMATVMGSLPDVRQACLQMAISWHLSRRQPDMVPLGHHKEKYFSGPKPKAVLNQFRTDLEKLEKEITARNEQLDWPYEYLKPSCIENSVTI
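Purified human 12hLO (150 nM final) in 25 mM Hepes, 0.01% Triton X-100, pH 7.0 was preincubated 15 min at room temperature with compound. Then 40 uM arachidonic acid was added, 30 min. Hydroperoxide was read by Fe-XO absorbance ratio 573/405 nm.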
DT40 TDP1 no CPT: qHTS for Inhibitors of human tyrosyl-DNA phosphodiesterase 1 (TDP1): qHTS in cells in absence of CPT. hit rate 15% among 420,000. Potency, µM (titrated, usually from 46.2 µM), hits mostly inhibitors. DT40 Tdp1-/- hTDP1 cells, no CPT, ATP luminescence, 48 h; also: nearly all actives have a fitted effect of over 55% in size
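Seeded 400 DT40-hTDP1 cells/well (vehicle DMSO, no 20 nM CPT); pinned compounds; ≥48 hr at 37 °C; CellTiter-Glo luminescence as viability measure.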
ELG1 repair inh: inhibitors of ELG1-dependent DNA repair in HEK293T cells | hit rate 2.3% among 330,000 | Potency, µM (doses to about 46.1 µM), hits mostly inhibitors | HEK293T ELG1-luciferase reporter, luminescence, 16 h; DNA damage induced by 5-fluorouridine; also: nearly all actives have a fitted effect of over 55% in size
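Overnight (16 hr) co-exposure of 2,000 cells/well to 5-fluorouridine and compound at 37 °C preceded detection. Luciferase was quantified via ONE-Glo luminescence; loss of signal denotes inhibition.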
Hits are given with their value; – = inactive; ? = inconclusive; · = no result shown; [ ] = dose if it differs, or a comment. Calls follow the shape of the dose curve; as a rule, active = well fitted curve in the direction sought with a large enough effect; inconclusive = small, poorly fitted or top-dose-only effect, or another doubt; inactive = no such curve, though single readings can be large; an effect the other way counts as inactive or inconclusive.

SMILES	VP16 counter	RORgamma inh	TDP1 cell CPT	ALOX12 inh	DT40 TDP1 no CPT	ELG1 repair inh
O=C(NC[C@H]1OC[C@@H](NCc2cnc[nH]2)[C@@H]1O)C1CCCC1	·	·	·	–	·	·
O=c1c2cc(N3CCOCC3)ccc2[nH]c(=S)n1Cc1ccccn1	?	7.9µM	–	–	–	–
Cc1ccc2oc(-c3cc(NC(=O)c4cccc(Cl)c4)ccc3O)nc2c1	·	·	·	–	·	·
CC1=C[C@@H](CN(C)CCC#N)[C@H](C(C)C)C[C@H]1Cc1nnc(-c2ccccc2F)o1	·	·	·	–	·	·
CCOc1ccc(NC(=O)c2ccc3c(SCC(=O)O)c4c(nc3c2)CCCC4)cc1	–	–	–	–	–	–
CNC(=S)N/N=C/c1c2ccccc2c(Cl)c2ccccc12	5.01µM	4.47µM	5.8µM	?	5.8µM	–
COc1ccc(NC(=O)N(C)CC2CCOCC2)cc1Cl	·	·	·	–	·	·
COCc1nncn1C1CCN(C(=O)c2ccc(C)s2)CC1	·	·	·	–	·	·
CN(c1ccccc1)S(=O)(=O)c1cccc(NC(=O)c2nn(C)c(=O)c3ccccc23)c1	·	·	?	–	?	18.3µM
CCOc1ccc(-c2ccc(/C=C3/C(=N)N4C=CSC4=NC3=O)o2)c([N+](=O)[O-])c1	3.5µM	2.5µM	21µM	–	?	–
O=C(COC(=O)c1cc(S(=O)(=O)N2CCCCC2)ccc1N1CCOCC1)NCCc1ccc(F)cc1	–	–	–	–	10µM	?
Cc1nnc(NCc2ccc(F)cc2)c2c1nnn2Cc1ccccc1Cl	·	·	2.9µM	–	2.3µM	·
COc1nc2ccccc2nc1N1CCC(C(=O)Nc2ccc(Cl)cc2)CC1	·	·	·	–	·	·
CCN1CCN(c2ncnc3sc4c(c23)CCC(C)C4)CC1 (configuration not stated)	–	–	–	?	–	–
CCN(CC)C(=O)C[C@@H]1c2nc(NC(=O)c3ccc(OC)cc3)sc2C[C@@H]2[C@](C)(CO)[C@H](O)CC[C@]21C	·	·	·	–	·	·
Cc1ccc(S(=O)(=O)N(C)c2ccc(OCC(=O)Nc3nc(-c4ccccc4)cs3)cc2)cc1	–	–	16µM	–	13µM	?
O=[N+]([O-])c1ccc2nc(C3CCCCC3)[nH]c2c1	–	?	?	–	?	?
CCN(Cc1ccccc1)S(=O)(=O)c1ccc(C(=O)N2CCN(c3nc4ccccc4s3)CC2)cc1	22.4µM	?	14.6µM	–	9.2µM	11.6µM
Cc1ccc(NC(=O)C(Cc2c[nH]c3ccccc23)NC(=O)OCC(C)C)cc1 (configuration not stated)	·	·	18µM	?	23µM	·
CCOc1cc(C#N)ccc1OCc1ccccc1	·	·	·	–	·	·
c1ccc(-n2nnnc2CSc2nnc(N3CCOCC3)n2-c2ccccc2)cc1	·	·	·	–	·	·
Cc1ccc(Cl)cc1N1CCN(C(=O)C(C)n2ncn3cccc3c2=O)CC1 (configuration not stated)	–	–	18.4µM	–	23.1µM	–
CC(C)OC(=O)c1ccc2cc(C(=O)OC(C)C)ccc2c1	·	·	·	–	·	·
C(=C\c1nc(N2CCCC2)c2ccccc2n1)/c1ccccc1	–	–	?	–	?	–
COc1ccc(/C=N/Nc2nc(Nc3ccccc3)nc(N3CCCC3)n2)cc1	–	2.8µM	?	–	?	?
SMILES	VP16 counter	RORgamma inh	TDP1 cell CPT	ALOX12 inh	DT40 TDP1 no CPT	ELG1 repair inh
NC(=O)c1ccccc1N/C=C/C(=O)c1ccc(F)cc1	?	0.562µM	?	–	14.6µM	?
COc1ccccc1C(=O)Nc1cccc(NC(C)=O)c1	–	–	–	–	–	–
CCOC(=O)/C(C#N)=C/c1cn(CCOc2ccc(OC)cc2)c2ccccc12	–	–	15µM	–	?	12µM
COc1ccc(Cl)cc1NC(=O)C(=O)c1cn(CC(=O)N2CCOCC2)c2ccccc12	·	·	·	–	·	·
Cc1ccc(C)c(N2CCN(C(=O)C3CCN(c4nnc(N5CCCC5=O)s4)CC3)CC2)c1	–	–	23.1µM	–	?	14.6µM
CC(C)(C)c1ccc(-n2ncc3c2CCCC3NC(=O)CCCn2cncn2)cc1 (configuration not stated)	?	–	13µM	–	?	–
O=C(CSc1nc2ccccc2o1)Nc1cc(C(F)(F)F)ccc1N1CCOCC1	–	–	?	–	?	–
